The values that follow come from PubChem BioAssay (NCATS).

Test [1] concerns the target Ubiquitin carboxyl-terminal hydrolase 1 (Homo sapiens) (UniProt O94782). In words: Inhibitors of USP1/UAF1: Pilot qHTS (AID 504865). Also: nearly all actives have a fitted effect of over 35% in size. Also: potency is read from the fitted curve at half-maximal effect. An outline of the steps: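 Kinetic fluorescence assay: 1nM USP1/UAF1, 15 min compound preincubation, then 150nM Ub-Rho; 480/540 nm.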
Test [2] concerns DIV14. In words: qHTS profiling for inhibitors of Plasmodium falciparum proliferation (AID 504749). Also: nearly all actives have a fitted effect of over 60% in size. Also: potency is read from the fitted curve at half-maximal effect. The following applies: P. falciparum in erythrocytes, SYBR Green DNA, 72 h; series mostly up to 28.7 µM. An outline of the steps: (§1)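 SYBR Green fluorescence of parasite DNA, read after lysis and overnight dark incubation, measured growth over 72 h in erythrocyte culture at 0.3% parasitemia and 2.5% hematocrit. Data normalised to DMSO and 0.29 uM artemisinin, with plate-drift correction.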
Background: Quantitative high-throughput screening tests each substance at several concentrations.

Test [3] relates to GB4. The test is described as above. The note with it: P. falciparum in erythrocytes, SYBR Green DNA, 72 h; series mostly up to 28.7 µM. An outline of the steps:
as §1

The test system of test [4] is ICS. The test is described as above. The following applies: P. falciparum in erythrocytes, SYBR Green DNA, 72 h; series mostly up to 28.7 µM. An outline of the steps: as §1
Test [5] relates to W2. The description is as above. The following applies: P. falciparum in erythrocytes, SYBR Green DNA, 72 h; series mostly up to 28.7 µM. An outline of the steps: as §1
A short description of test [6]: S16 Schwann cell PMP22 intronic element firefly luciferase assay (AID 624032). Also: nearly all actives have a fitted effect of over 30% in size. Also: potency is read from the fitted curve at half-maximal effect. Put shortly:
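Luciferase reporter of PMP22 intronic-element expression in stably transfected S16 rat Schwann cells, read by ONE-Glo luminescence after 24 h compound exposure at 37 C. Activity scaled between DMSO (0%) and positive-control PTC124; concentration-effect curves quality-classified.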

The target of test [7] is Cytochrome P450 3A4 (Homo sapiens) (UniProt P08684). In words: qHTS Assay for Inhibitors and Substrates of Cytochrome P450 3A4 (AID 884). Also: potency is read from the fitted curve at half-maximal effect; nearly all actives have a fitted effect of over 50% in size. Put shortly:
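Luminescent readout of luciferin produced by CYP3A4 (20 nM) dealkylation of Luciferin-PPXE, 25 uM (its KM). NADPH-driven reaction ran 60 min at RT after 10 min compound preincubation; data scaled to 57 uM ketoconazole as 100% inhibition.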

A short description of test [8]: Confirmation and Secondary Assay for Modulators of Hemoglobin Beta Chain Splicing at IVS2 654 locus (AID 910).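 Also: HeLa cells stably carrying EGFP split by mutant beta-globin IVS2-654 intron; per-well total GFP intensity by laser scanning cytometry after 2-day treatment.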 An outline of the steps: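 Readout: per-well total peak green fluorescence (488 nm ex, 500–520 nm em) from objects 5–250 µm, reflecting correct splicing of an EGFP-654 reporter. Compounds were applied for 2 days at 37 °C to overnight-plated HeLa EGFP-654 cells; controls were DMSO and 500 nM IVS2-654 PNA.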

Test [9] addresses Cytochrome P450 3A4 (Homo sapiens) (UniProt P08684). In words: qHTS Assay for Activators of Cytochrome P450 3A4 (AID 885). Also: nearly all actives have a fitted effect of over 65% in size. An outline of the steps: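 Luminescent readout of luciferin formed from 25 uM Luciferin-PPXE (KM level) by 20 nM CYP3A4 in 200 mM KPO4, with 60 min NADPH-driven reaction at room temperature after 10 min compound exposure. Ketoconazole (57 uM) defined 100% inhibition.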

SMILES strings stand for the structures. Values joined by “and” are separate entries in the source; they are usually repeats but may differ in a detail not shown here. Equal entries are not always repeated. Records with an inconclusive call do not appear. Active and inactive are the calls of the source. Calls follow the shape of the dose curve; as a rule, active = well fitted curve in the direction sought with a large enough effect; inconclusive = small, poorly fitted or top-dose-only effect, or another doubt; inactive = no such curve, though single readings can be large; an effect the other way counts as inactive or inconclusive.

Ubiquitin carboxyl-terminal hydrolase 1 (Homo sapiens), sequence (O94782 whole entry, looked up): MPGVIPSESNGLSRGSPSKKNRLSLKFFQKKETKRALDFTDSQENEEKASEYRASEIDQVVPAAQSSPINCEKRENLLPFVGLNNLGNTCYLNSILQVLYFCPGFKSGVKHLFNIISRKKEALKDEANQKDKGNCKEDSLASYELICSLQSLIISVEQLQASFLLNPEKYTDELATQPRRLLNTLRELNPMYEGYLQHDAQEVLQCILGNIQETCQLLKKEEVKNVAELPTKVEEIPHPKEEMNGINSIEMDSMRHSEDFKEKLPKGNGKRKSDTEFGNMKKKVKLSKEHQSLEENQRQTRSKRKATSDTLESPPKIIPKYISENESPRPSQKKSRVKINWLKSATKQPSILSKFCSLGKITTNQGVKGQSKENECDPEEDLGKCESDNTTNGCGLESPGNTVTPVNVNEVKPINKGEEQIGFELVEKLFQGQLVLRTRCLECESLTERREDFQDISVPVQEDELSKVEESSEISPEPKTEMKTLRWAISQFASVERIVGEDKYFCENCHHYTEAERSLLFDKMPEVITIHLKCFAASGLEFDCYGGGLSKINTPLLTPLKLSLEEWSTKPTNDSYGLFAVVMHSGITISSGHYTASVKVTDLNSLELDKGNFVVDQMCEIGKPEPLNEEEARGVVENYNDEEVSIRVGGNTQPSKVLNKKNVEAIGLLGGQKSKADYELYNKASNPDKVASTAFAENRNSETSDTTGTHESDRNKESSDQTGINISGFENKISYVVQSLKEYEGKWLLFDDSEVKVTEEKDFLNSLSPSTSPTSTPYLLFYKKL
Cytochrome P450 3A4 (Homo sapiens), sequence (P08684 whole entry, looked up): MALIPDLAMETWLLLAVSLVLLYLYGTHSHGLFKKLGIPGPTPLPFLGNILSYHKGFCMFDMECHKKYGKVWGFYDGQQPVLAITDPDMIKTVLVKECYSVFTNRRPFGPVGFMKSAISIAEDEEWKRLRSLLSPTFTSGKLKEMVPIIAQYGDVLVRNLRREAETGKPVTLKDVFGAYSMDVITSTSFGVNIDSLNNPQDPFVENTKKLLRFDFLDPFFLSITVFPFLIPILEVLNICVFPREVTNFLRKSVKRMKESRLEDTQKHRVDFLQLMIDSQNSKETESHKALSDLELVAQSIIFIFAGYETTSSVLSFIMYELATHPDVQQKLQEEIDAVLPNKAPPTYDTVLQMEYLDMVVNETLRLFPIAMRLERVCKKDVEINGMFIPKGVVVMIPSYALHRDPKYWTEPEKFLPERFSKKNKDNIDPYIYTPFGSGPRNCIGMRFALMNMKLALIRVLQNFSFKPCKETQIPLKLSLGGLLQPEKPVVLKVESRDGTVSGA

On to `CNC1=CN(O)C(c2ccccc2)=c2cc(Cl)ccc2=N1`, for which the Potency entry in test [1] was “inactive”. Also, the Potency was 1.51 µM (active) in [2]; 953 nM (active) and 15.1 µM (active) in test [3]; 3.98 µM (active) in test [4]; 1.2 µM (active) in test [5].

As to `C[C@@H]1CCN(C(=O)[C@H](CCCNC(=N)N)NS(=O)(=O)c2cccc3c2NC[C@H](C)C3)[C@@H](C(=O)O)C1`, the Potency entry in test [1], in test [6], in test [2], in [3] and in test [4] was “inactive” in each case.

As for `C=C1NC(=O)c2cc(CN(C)c3ccc(C(=O)N[C@@H](CCC(=O)O)C(=O)O)s3)ccc2N1`, the Potency result in test [1] was “inactive”. In addition, the values for the Potency in test [6] and in test [5] were 0.0057 µM (active) and 13.5 µM (active), respectively.

Turning to `CCC(=O)O[C@]1(C(=O)CCl)[C@@H](C)CC2C3C[C@H](F)C4=CC(=O)C=CC4(C)[C@@]3(F)C(O)CC21C` (stereo partly drawn), the Potency in test [2] was 4.26 µM (active); in [3] it was 7.57 µM (active); in test [4], 2.82 µM (active); in [5] it was 6.01 µM (active).

As to `N#C/C(=C1/SCC(c2ccccc2Cl)S1)n1ccnc1` (stereo not drawn), the Potency result in test [1] and in test [5] was “inactive” in each case. The Potency in [6] is 11.4 µM (active).

`CCOC(=O)C(CCc1ccccc1)NC(C)C(=O)N1Cc2cc(OC)c(OC)cc2CC1C(=O)O` (stereo not drawn): the Potency result in test [1] and in test [6] was “inactive” throughout. Further, the Potency in [2] was 6.01 µM (active); in test [5], 5.36 µM (active).

As to `O=C(O)Cc1sc(-c2ccc(Cl)cc2)nc1-c1ccccc1`, the Potency result in [1], in [6], in test [2], in [3], in test [4] and in [5] was “inactive” throughout.

Take `C[C@]12CC[C@@H]3c4ccc(O)cc4C[C@@H](CCCCCCCCCS(=O)CCCC(F)(F)C(F)(F)F)C3[C@@H]1CC[C@@H]2O` (stereo partly drawn): the Potency in test [2] was 3.01 µM (active); in [3], 9.53 µM (active); in test [4], 2 µM (active); in [5], 6.75 µM (active).

Regarding `CC(=O)C1(O)Cc2c(O)c3c(c(O)c2C(OC2CC(N)C(O)C(C)O2)C1)C(=O)c1c(O)cccc1C3=O` (stereo not drawn), the Potency in test [1] is 22.4 µM (active); in test [2] it was 5.36 µM (active); in test [3], 6.75 µM (active); in [4], 3.55 µM (active); in test [5] it was 4.26 µM (active).

On to `C[C@]12C=CC(=O)N[C@@H]1CC[C@@H]1C2CC[C@]2(C)C(C(=O)Nc3cc(C(F)(F)F)ccc3C(F)(F)F)CC[C@@H]12` (stereo partly drawn), for which the values for the Potency in [4] and in test [5] were 3.16 µM (active) and 1.51 µM (active), respectively.

`CC(C)C(=O)OCC(=O)[C@@]12OC(C3CCCCC3)O[C@@H]1CC1C3CCC4=CC(=O)C=C[C@]4(C)C3[C@@H](O)C[C@@]12C` (stereo partly drawn): the Potency in test [2] is 1.51 µM (active); in [3] it was 1.07 µM (active); in [4] it was 0.794 µM (active); in test [5], 0.239 µM (active).

In the case of `CC1(C)CC1C(=O)N/C(=C/CCCCSCC(N)C(=O)O)C(=O)O` (stereo not drawn), the Potency result in test [1], in test [6], in test [2], in test [3], in test [4] and in test [5] was “inactive” each time.

`CCC(C(=O)C(C)C(O)C(C)CCc1ccc(C)c(O)c1C(=O)O)C1OC(CC)(C2CC[C@@](O)(CC)C(C)O2)CC1C` (stereo partly drawn): the Potency was 20 µM (active) in test [7]; 1.81 µM (active) in [6]; 0.953 µM (active) in test [2]; 0.757 µM (active) in test [3]; 0.631 µM (active) in test [4]; 0.675 µM (active) in [5]. Also, the Potency entry in test [8] was “inactive”.

Take `CC1C(=O)C(=O)C=CN1C` (stereo not drawn): the Potency result in test [1], in test [6], in test [2], in test [3], in [4] and in test [5] was “inactive” in each case.

As to `CC(CN1CC(=O)NC(=O)C1)N1CC(=O)NC(=O)C1` (stereo not drawn), the Potency entry in test [1], in test [2], in [3], in test [4] and in [5] was “inactive” in each case. Also, the Potency in test [6] was 18.1 µM (active).

For `Nc1ncn(C2C[C@H](O)[C@@H](CO)O2)c(=O)n1` (stereo partly drawn), the Potency result in test [1], in test [2], in test [3], in test [4] and in test [5] was “inactive” in each case.

`Cc1cc2nc3c(=O)[nH]c(=O)nc-3n(CC(O)C(O)C(O)COP(=O)(O)O)c2cc1C` (stereo not drawn): the Potency in [1] was 31.6 µM (active). The Potency entry in test [3] and in test [4] was “inactive” in each case.

Consider `Nc1nc2[nH]cc(CCc3ccc(C(=O)NC(CCC(=O)O)C(=O)O)cc3)c2c(=O)[nH]1` (stereo not drawn), for which, in test [6], the Potency result is “inactive”. The Potency in test [3] was 0.0849 µM (active); in [4] it was 10 µM (active); in test [5], 0.0757 µM (active).

Turning to `CC(=O)OC1C([N+]2(C)CCCCC2)C[C@H]2C3CC[C@H]4C[C@H](OC(C)=O)C([N+]5(C)CCCCC5)CC4(C)C3CCC12C` (stereo partly drawn), the Potency result in test [6] and in test [4] was “inactive” in each case.

As to `CC(=O)CC(c1ccccc1)C1C(=O)Oc2ccccc2C1=O` (stereo not drawn), the Potency result in test [1], in [6], in test [2], in [3], in test [4] and in [5] was “inactive” in each case.

With `CCCC(=O)Nc1c(I)cc(I)c(C[C@H](CC)C(=O)O)c1I`, the Potency entry in [1], in test [6], in test [3] and in test [4] was “inactive” each time.

On to `COc1ccc(S(=O)(=O)N2c3ccc(Cl)cc3[C@](O)(c3ccccc3Cl)[C@@H]2C(=O)N2CCC[C@H]2C(N)=O)cc1OC`, for which the Potency result in [9], in test [1] and in test [3] was “inactive” each time. Moreover, in [4], the Potency is 10 µM (active).

Turning to `O=C(O)C(O)c1ccccc1` (stereo not drawn), the Potency entry in [1], in [6], in [2], in [3], in test [4] and in test [5] was “inactive” in each case.

Take `CO/N=C(/C(=O)N[C@@H]1C(=O)N2C(C(=O)O)=C(CSc3nnnn3C)CS[C@H]12)c1csc(N)n1`: the Potency entry in test [1], in test [6], in [2], in [3], in [4] and in test [5] was “inactive” each time.

For the compound `CCCCC(=O)O[C@]1(C(=O)CO)CCC2C3CCC4=CC(=O)CCC4(C)C3C(O)CC21C` (stereo partly drawn), the Potency result in test [6], in [2] and in test [3] was “inactive” each time.
